# According to paper PMC10668032, “Altered binding affinity of SIX1-Q177R correlates with enhanced WNT5A and WNT pathway effector expression in Wilms tumor”:
# Whole data set: some 33,000 sequences, median “e-score” near -0.05, cut for the highest 2% near 0.38. Many of the other results were omitted from the sample, so the highest values are more common in it than they were.
# Biological target: T1, SIX1-Q177R homeodomain (human, UniProt Q15475 108-198, Q177R)
# T1 sequence: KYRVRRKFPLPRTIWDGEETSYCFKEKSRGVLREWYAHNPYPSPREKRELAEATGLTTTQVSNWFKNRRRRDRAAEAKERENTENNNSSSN
# Assay: universal protein binding microarray; Universal all-10-mer PBM (8x60K, AMADID 030236), 300 nM GST-tagged protein, Alexa Fluor 488 anti-GST; buffer, salt, pH and temperature not stated (as in Berger); high values mean tight binding
# Settings: protein: ivt; tags: N-terminal GST; dsDNA, one strand shown
# Summary of the method: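 After in vitro transcription/translation, GST-tagged homeodomains were quantified against a recombinant GST standard curve by anti-GST western blot. They were then placed in duplicate at 300 nM final concentration on universal 'all 10-mer' protein binding microarrays of 8×60K format.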
row,Sequence,binding signal [E-score]
1,AGGGTCGG,0.172 ± 0.00622
2,TGGGGTAA,0.26 ± 0.0142
3,AGTGTTGC,0.321 ± 0.00542
4,ACACGTCC,0.373 ± 0.00921
5,TACTGATA,0.192 ± 0.0304
6,CCGGTGCG,0.179 ± 0.0475
7,AAAGGGGG,0.233 ± 0.0235
8,CACCCGTC,0.338 ± 0.01
9,ACATACCC,0.17 ± 0.00441
10,ATTCGCAA,0.162 ± 0.0131
11,ATCCGACA,0.238 ± 0.04
12,CACCGATG,0.32 ± 0.0273
13,CGTGTCCC,0.398 ± 0.0161
14,ACCCACAC,0.348 ± 0.0152
15,GGTATACA,0.269 ± 0.00593
16,CCGGATCA,0.176 ± 0.0156
17,ATCTACAC,0.404 ± 0.0153
18,ACCAAGAG,0.213 ± 0.0142
19,TAGTGAGA,0.154 ± 0.0331
20,CCCGATTA,0.166 ± 0.0206
21,GGGTGCTA,0.217 ± 0.00882
22,ACCAGGTG,0.217 ± 0.0167
23,GACAACAC,0.386 ± 0.0047
24,CTGTGTAA,0.153 ± 0.011
25,GACACGCA,0.416 ± 0.0252

row,Sequence,binding signal [E-score]
1,ACGACCCG,0.179 ± 0.0515
2,CGTGTTAA,0.391 ± 0.0262
3,TATTCTAA,0.213 ± 0.0183
4,CACCTACA,0.41 ± 0.00505
5,CCCCATGA,0.151 ± 0.00929
6,AGGAACAC,0.394 ± 0.0134
7,CACCCCTG,0.351 ± 0.0108
8,AATACACG,0.379 ± 0.0262
9,GAGACACA,0.241 ± 0.0428
10,GGAGTAAA,0.222 ± 0.0733
11,CACCCATC,0.277 ± 0.0196
12,AGGTGTTA,0.463 ± 0.00921
13,AAAAACAC,0.368 ± 0.0203
14,CCCGGGGA,0.206 ± 0.0149
15,GTATGGTA,0.159 ± 0.00206
16,AGTGTAAT,0.413 ± 0.0369
17,AACTGTGT,0.159 ± 0.066
18,ATGTGTCG,0.188 ± 0.0615
19,ACCCCGCG,0.254 ± 0.0276
20,CACTAACA,0.284 ± 0.0307
21,GATGACCC,0.211 ± 0.0466
22,CCCCCACA,0.262 ± 0.0205
23,AAAGTGTC,0.36 ± 0.0233
24,TACTGACA,0.22 ± 0.0513
25,CCAATTTA,0.238 ± 0.0221

row,Sequence,binding signal [E-score]
1,GATACCCA,0.3616 ± 0.000587
2,AGGGGTAC,0.273 ± 0.0106
3,ACCCCCCG,0.329 ± 0.0392
4,AACACTAT,0.295 ± 0.0435
5,CACGAGTG,0.317 ± 0.0328
6,GAACACGA,0.3393 ± 0.000771
7,CTTACTCC,0.194 ± 0.0358
8,AGTCGGGG,0.158 ± 0.0158
9,GTGTCGTA,0.45 ± 0.0119
10,GAGACAAC,0.1522 ± 0.00125
11,ACACAGCG,0.1958 ± 0.00148
12,AGTGTTTG,0.336 ± 0.0138
13,CACACCAC,0.442 ± 0.00998
14,CAGCACCA,0.182 ± 0.0218
15,AACACAGT,0.158 ± 0.0584
16,CCGACTCC,0.159 ± 0.044
17,CACTTGTC,0.161 ± 0.0236
18,AGGCACAC,0.203 ± 0.0019
19,ACACGATA,0.3751 ± 0.00175
20,CCCGACCA,0.204 ± 0.0179
21,GGTAACAC,0.432 ± 0.00841
22,CAGTACAC,0.433 ± 0.00665
23,ACTTAGGG,0.181 ± 0.0198
24,ATCCGACC,0.153 ± 0.0521
25,CACCGCAA,0.284 ± 0.0454

row,Sequence,binding signal [E-score]
1,CACCCCAG,0.36 ± 0.0234
2,TAACGCCA,0.16 ± 0.00152
3,AGACACCC,0.469 ± 0.00936
4,AGGACCCC,0.205 ± 0.0283
5,CCCCCATA,0.192 ± 0.0334
6,CCCCGACC,0.15745 ± 0.000156
7,CCAGAACA,0.261 ± 0.00433
8,ACCCCAAC,0.237 ± 0.00988
9,GAGTGTGA,0.29 ± 0.0218
10,ACCTCACA,0.244 ± 0.00679
11,ACCTTACA,0.192 ± 0.02
12,ACACACAT,0.201 ± 0.0773
13,CCTACCCG,0.183 ± 0.0228
14,CACACCTA,0.333 ± 0.00896
15,CGCGGGCA,0.276 ± 0.0364
16,ACCGCTAG,0.171 ± 0.0167
17,ACTGGGCG,0.192 ± 0.0152
18,ACACCTAA,0.4446 ± 0.00441
19,CTCCCCGC,0.168 ± 0.0157
20,GCGTCCTA,0.168 ± 0.0119
21,CCGACCCG,0.176 ± 0.00738
22,ACACACGG,0.301 ± 0.0255
23,ACACGGAG,0.369 ± 0.00835
24,AGGGACAC,0.402 ± 0.019
25,CAGTGCAC,0.183 ± 0.0019

row,Sequence,binding signal [E-score]
1,AGTAGGGG,0.196 ± 0.0406
2,AACACTCT,0.35 ± 0.036
3,CACGGAAA,0.188 ± 0.0559
4,CGTATACG,0.153 ± 0.0218
5,CTACACGC,0.4033 ± 0.000742
6,CCCGAGTA,0.167 ± 0.00344
7,CACCGTGG,0.333 ± 0.0206
8,GACACGTC,0.381 ± 0.00585
9,GATTAACA,0.162 ± 0.0238
10,GGGAGTAC,0.2586 ± 0.000728
11,AATAACAC,0.426 ± 0.0299
12,AAGCACCA,0.24 ± 0.00412
13,ACTGATCC,0.16 ± 0.00427
14,ACATTCGG,0.311 ± 0.0104
15,CACCCTAA,0.3263 ± 0.00228
16,ACTACACG,0.4206 ± 0.00315
17,GGGAGTCA,0.221 ± 0.0066
18,CCATAACA,0.2144 ± 0.000806
19,ACCACCCT,0.183 ± 0.0205
20,TAGCACCA,0.2242 ± 0.00214
21,CACTCATA,0.195 ± 0.0111
22,TAACACCA,0.477 ± 0.00686
23,AAACACTC,0.321 ± 0.0305
24,ATGGATAC,0.278 ± 0.0318
25,ACACGGGA,0.411 ± 0.00748

row,Sequence,binding signal [E-score]
1,AGTGTAAA,0.402 ± 0.0464
2,ACTACACA,0.265 ± 0.0483
3,CCCTCTAC,0.205 ± 0.0116
4,GCACCACA,0.154 ± 0.00776
5,CCCTAACA,0.181 ± 0.028
6,ACGCCACG,0.171 ± 0.0126
7,GGTGTACA,0.4817 ± 0.00156
8,CCCCGCCC,0.223 ± 0.0451
9,GCACACCC,0.396 ± 0.0314
10,GGATCATA,0.184 ± 0.0113
11,ACCCCAGG,0.249 ± 0.0168
12,ACTTGGTG,0.2882 ± 0.00137
13,ACCGGGTA,0.212 ± 0.00998
14,ACCCACGA,0.153 ± 0.0296
15,ACAGGGGT,0.266 ± 0.0127
16,TCGCACCA,0.177 ± 0.0487
17,AGAGTCAT,0.1867 ± 0.000552
18,AGTTTATC,0.208 ± 0.0174
19,CACACAAC,0.153 ± 0.0694
20,ATACCGGG,0.213 ± 0.0219
21,ACACGCTC,0.384 ± 0.0032
22,ACTGGGAG,0.223 ± 0.0162
23,AGTGTGTG,0.197 ± 0.0254
24,CGTAACAC,0.4096 ± 0.00185
25,CACGAGAA,0.2024 ± 0.00175

row,Sequence,binding signal [E-score]
1,CATGACAC,0.4733 ± 0.00427
2,GCTCACAC,0.276 ± 0.0114
3,AGAGTGTG,0.247 ± 0.0115
4,CAGATTCG,0.161 ± 0.0252
5,GTATCGCA,0.234 ± 0.0133
6,CACACGTA,0.262 ± 0.0227
7,CACACGAC,0.237 ± 0.00357
8,CCCCTCGC,0.169 ± 0.0263
9,ATACACAG,0.187 ± 0.0325
10,ACACGGCA,0.3737 ± 0.00357
11,GGACACCA,0.4831 ± 0.00245
12,CGTGTCGC,0.44 ± 0.0199
13,GGGTCAAA,0.171 ± 0.0267
14,CGGTGAGA,0.177 ± 0.0168
15,CAGTACCG,0.185 ± 0.0235
16,CCGAGACA,0.274 ± 0.00602
17,ACGGATCA,0.172 ± 0.0172
18,TCGTGACA,0.329 ± 0.0128
19,CACGTGAC,0.258 ± 0.0152
20,CACTAGCG,0.188 ± 0.0248
21,ATACACTG,0.392 ± 0.00512
22,CCCCGTCG,0.161 ± 0.0244
